Hits are enriched below; roughly 4.6% of the tested compounds scored in any of these assays.
TIM10 inh: growth inhibitors of isogenic TIM10 control yeast, primary screen, counter-screen for tim10-1 yeast inhibitor project, luminescence, uHTS; S. cerevisiae TIM10 strain growth, BacTiter-Glo luminescence, 24 h; inhibition, % at 10 µM; 330,000 compounds, 1.4% hits; AID 463195, 2010;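 active = inhibition of 40% or more at the single tested concentration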;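 also: wild-type TIM10 isogenic control strain grown at permissive 25 °C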
tim10-1 inh: growth inhibitors of tim10-1 mutant yeast, primary screen, luminescence, uHTS | S. cerevisiae tim10-1 ts strain growth, BacTiter-Glo, 24 h | 330,000 compounds, 2.2% hits | inhibition, % at 20 µM | AID 463190, 2010;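 active = inhibition of at least 40%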;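 also: mutant grown at 25 °C; 0% = DMSO wells with yeast and 100% = wells holding no yeast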
NALP3 yeast inh: NALP3 inflammasome inhibitors in reconstituted yeast, primary screen, luminescence, uHTS. Yeast reconstituted NLRP3/ASC/caspase-1, beta-gal luminescence, 24 h. inhibition, % at 10 µM. 330,000 compounds, 0.39% hits. AID 2825, 2010;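 active = inhibition of 50% or more; inactive = inhibition below 50%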;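 also: plate controls were induced DMSO wells for no effect and uninduced yeast grown without galactose for full effect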
tim23-1 inh: growth inhibitors of tim23-1 mutant yeast, primary screen, luminescence, uHTS; S. cerevisiae tim23-1 growth, BacTiter-Glo luminescence, 24 h; inhibition, % at 20 µM; 330,000 compounds, 1.3% hits;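 active = growth inhibition of the mutant yeast at or above 50%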;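 also: temperature-sensitive mutant grown at 25 °C; plate controls were DMSO-treated mutant yeast for no effect and medium wells lacking yeast for full effect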
SKKanGAS inh: S. pyogenes SKKanGAS growth inhibitors in kanamycin, primary screen, streptokinase expression inhibitor project, SKKanGAS strain, BacTiter-Glo luminescence | 6 h | inhibition, % at 7.5 µM | 300,000 compounds, 1.3% hits | AID 1662, 2009;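 active = mean replicate score, as percent of positive control median, at least 50; inconclusive = mean below 50 but one replicate at or above 50; inactive = mean and every replicate below 50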;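 also: strain carries kanamycin resistance gene driven by streptokinase promoter and grows in 40 µg/ml kanamycin; loss of luminescence reflects streptokinase promoter inhibition or plain growth inhibition; 0% = median of DMSO wells and 100% = positive control at its reference dose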
tim10-1 conf: growth inhibitors of tim10-1 mutant yeast, confirmation, single concentration, luminescence, S. cerevisiae; S. cerevisiae tim10-1 ts strain growth, BacTiter-Glo, 24 h; shares compounds with tim10-1 inh; inhibition, % at 20 µM; AID 463213, 2010; 7,400 compounds, 56% hits;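 active = inhibition of yeast growth at or above a set limit in either of two repeat tests at 20 µM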;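 also: tim10-1 mutant grown at permissive 25 °C to find synthetic lethal compounds; 0% = DMSO yeast wells and 100% = medium wells without yeast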
* marks the source's active call; other numbers are inactive results; ? = inconclusive; . = no result given.

SMILES	TIM10 inh	tim10-1 inh	NALP3 yeast inh	tim23-1 inh	SKKanGAS inh	tim10-1 conf
CNc1nc(-c2ccc(OC)cc2)c(-c2ccc(OC)cc2)s1	18.1	7.4	21.6	21.3	20.2	.
Cc1c(Cl)cccc1NC(=S)N1CCc2ccccc2C1	38.2	51.2*	-6.6	29.6	12.4	25.3
COc1cc(C(=O)N/N=C/c2coc3ccccc3c2=O)cc(OC)c1OC	9.4	20.1	2.7	33.0	-0.4	.
Cc1c(/C=N\NC(=O)C2COc3ccccc3O2)c2ccccc2n1C (configuration not stated)	.	.	.	.	1.4	.
CCn1c(SCC(O)c2ccccc2)nnc1-c1ccccc1 (configuration not stated)	5.9	26.9	20.8	12.7	-17.5	.
O=C(c1ccc(N2CCCC2=O)cc1)N1CCN(c2ccccc2F)CC1	-7.4	12.1	9.3	9.4	-1.2	.
CNC(=O)c1cccc(NC(=O)c2ccccc2OCc2ccccc2)c1	-10.5	-9.3	17.5	-7.6	-9.6	.
COc1cccc2sc(Nc3nc(-c4ccccn4)cs3)nc12	12.7	52.1*	13.3	49.9	99.5*	34.1*
Cc1cccc(NC(=O)/C(C#N)=C\c2ccc(C(=O)O)cc2)c1	1.6	0.1	4.2	0.3	1.3	.
COc1ccc(CNC(=O)c2nc(S(=O)(=O)Cc3ccccc3)ncc2Cl)cc1	29.0	58.8*	-7.8	42.1	-5.2	30.8*
CCOC(=O)C1=C(C)NC(=S)NC1c1ccc(OCC(=O)N2CCCCCC2)cc1 (configuration not stated)	-12.7	5.8	-4.7	0.7	6.7	.
COc1ccc(NC(=O)Nc2ccc([N+](=O)[O-])cc2)cn1	13.0	7.0	17.4	-8.4	15.5	.
Cn1nnc(NC(=S)NC(=O)c2cc(Cl)ccc2Cl)n1	10.8	40.7*	17.1	40.7	0.7	0.3
Cc1cc(C)n(C(=O)c2ccc([N+](=O)[O-])cc2[N+](=O)[O-])n1	12.4	40.5*	2.6	49.3	12.8	30.1
C=CCN1CC(c2nc3ccccc3n2Cc2cccc3ccccc23)CC1=O (configuration not stated)	30.0	45.0*	2.9	27.2	-9.5	15.0
CC(=O)[C@H]1[C@H](C#N)C[C@H]2[C@@H]3CC=C4C[C@@H](O)CC[C@]4(C)[C@H]3CC[C@@]21C	35.8	40.6*	8.7	38.6	4.1	33.9*
C=CCn1c(Cc2cccs2)nnc1SCC(=O)c1cccc(Br)c1	13.7	41.1*	3.5	31.2	4.0	23.9
Cc1c(C(=O)N/N=C/c2cccs2)nnn1-c1nonc1N	15.6	-13.7	-1.9	-2.1	-0.6	.
Cc1c(O)ccc2c3c(c(=O)oc12)CCC(C)C3 (configuration not stated)	1.6	21.7	20.9	19.2	5.7	.
C(/CCc1ccccc1)=N\Nc1nc2ccccc2[nH]1	-3.1	-0.1	1.2	-10.3	4.0	.
COc1cccc(-n2cc(-c3ccc(F)cc3)[nH]c2=S)c1	26.4	46.0*	21.6	48.2	-0.1	14.0
COc1cc(S(=O)(=O)N2CCN(c3ccccc3F)CC2)ccc1Cl	10.6	42.7*	6.2	16.6	-1.0	30.0
COc1ccc(C(=O)NCCOc2ccccc2)cc1S(=O)(=O)N1CCOCC1	0.1	0.8	-1.4	14.3	.	.
CCOc1cc(/C=C2\N=C(C)OC2=O)cc(Br)c1OCC(=O)OC	15.8	43.7*	-0.2	26.3	-11.5	10.2
Cc1cccc(C(=O)OCC(=O)N2CCCC2=O)c1[N+](=O)[O-]	2.7	15.4	20.0	-0.6	-1.4	.
SMILES	TIM10 inh	tim10-1 inh	NALP3 yeast inh	tim23-1 inh	SKKanGAS inh	tim10-1 conf
O=C(c1cn(-c2ccccc2)nc1-c1ccc(Cl)cc1)N1CCOCC1	31.4	34.6	10.2	46.2	11.0	.
O=C(CCN1CCN(c2ccccc2)CC1)c1ccc(Br)cc1	-9.7	44.7*	11.2	17.3	-0.3	29.1
CCOc1ccc(S(=O)(=O)Nc2cccc(C(=O)NCC(c3ccco3)N3CCCC3)c2)cc1 (configuration not stated)	6.8	9.5	13.9	19.1	.	.
Cc1cccc(-c2onc3ccc(C(=O)/C=C/N(C)C)cc23)c1	11.9	48.1*	27.3	26.9	7.5	27.9
Cc1ccc(/C=C2/SC(=S)N(C3CCCCC3)C2=O)o1	30.7	28.3	-1.0	36.4	-4.6	.
CC[C@]1(C(=O)OC)[C@H]2C(=O)N(Cc3ccccc3)C(=O)[C@H]2[C@H]2CN=C(SCC3CC3)N21	1.5	20.9	.	40.0	.	.
O=C(COc1cc2oc(=O)cc(-c3ccccc3)c2cc1Cl)NCc1ccccn1	-24.3	41.9*	5.5	-10.0	-1.1	-57.9
Cc1cc(C)n(-c2cc(N3CCOCC3)nc(-c3ccccc3)n2)n1	26.1	52.4*	5.5	36.2	3.4	12.6
C/C(=N\NC(=S)NCc1ccccc1)c1ccc(C(C)(C)C)cc1	28.3	42.0*	21.3	38.0	18.1	23.9
COc1ccc(C(C)=O)c(Oc2nc(CN3CCOCC3)nc3scc(-c4cccs4)c23)c1	9.7	40.1*	7.7	20.3	8.9	13.6
CCOC(=O)C1=C(C)OC(N)=C(C#N)C1c1c(C)nn(-c2ccccc2)c1Cl (configuration not stated)	24.4	52.6*	-1.5	46.5	13.4	34.5*
CCCCn1c(N)c(N(CCOC)C(=O)C2CC(=O)N(c3ccc(CC)cc3)C2)c(=O)[nH]c1=O (configuration not stated)	-0.5	-1.0	18.1	4.0	.	.
Cc1n[nH]c(C)c1Sc1ccccc1[N+](=O)[O-]	6.2	5.7	4.4	-6.6	-3.2	.
CC(=O)NN(O)C1N(C)C(=O)N(Cc2ccccc2)C1(C)C (configuration not stated)	6.3	-10.4	18.3	-8.8	1.8	.
COc1cc(C)c(S(=O)(=O)N2CCOCC2)cc1C	5.2	-6.3	43.1	4.7	-0.9	.
O=C(c1ccc(-c2ccccc2Cl)o1)N1CCN(c2ccccc2O)CC1	16.3	44.4*	12.2	48.1	-2.1	27.9
CCOC(=O)Cc1csc(N/N=C\c2cccc(Br)c2)n1	27.7	22.7	-2.4	13.2	13.8	.
Cc1cc(-c2onc(C)c2C(=O)Oc2ccc(Cl)cc2)no1	18.6	24.5	0.7	36.6	-0.1	.

Screens: PubChem BioAssay, several laboratories
